Data taken from PubChem BioAssay (NCATS).
Results filed as inconclusive are left out. A number with no mark means an inactive call. Activity calls are given as the source filed them. The call rests on the fitted dose curve; in most records, active means well fitted inhibition curve with a large enough effect; inconclusive means small, poorly fitted or top-dose-only effect; inactive means no such curve, though single readings can be large or run the other way.

Experiment: BET inhibitor-based combinations targeting novel dependencies in MECOM-rearranged (r) AML: MV-4-11 cell line (AID 2202233); further: nearly all actives have a fitted effect of over 45% in size;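 on viability, % of control: plate controls were DMSO for no effect and blank wells for full effect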
Conditions: MV-4-11 AML viability, CellTiter-Glo luminescence, 48 h; series mostly up to 46 µM
Description: Ecotropic viral insertion site 1 (EVI1) is located on chromosome 3q26.2 as part of the MECOM (MDS and EVI1 complex) locus. Under normal hematopoiesis, EVI1 is a regulator of hematopoietic stem cell maintenance and self-renewal and EVI1 levels decrease as the cells differentiate. In approximately 5-10% of de novo acute myeloid leukemia (AML) EVI1 is aberrantly expressed, including Chromosomal inv(3)(q21;q26.2) or t(3;3)(q21;q26.2) alterations (MECOM-r) that account for about 50% of AML with EVI1 overexpression 31. AMLs with high levels of EVI1 have a poor prognosis and an overall survival time averaging between 10-14 months. EVI1 overexpression confers resistance in leukemia cells, highlighting the need to develop new targeted therapies for EVI1 overexpressing AMLs. Here, we performed an unbiased chemical drug screening by evaluating the single agent activity of a collection of 2,480 oncology-focused, approved and investigational drugs (NCATS Mechanism Interrogation Plates, MIPE v5.0) against a panel of seven AML cell lines. These included four MECOM-r cell-lines (AML-191, AML-194, UCSD-AML1 and HNT-34) and three non-MECOM-r AMLs (MV4-11, OCI-AML3 and SET-2). Exploiting the mechanistic redundancy built in the library, we identified target-level sensitivities in MECOM-r AML cells and relative activity as compared to other AML subtypes.
A collection of 2480 mechanistically annotated dugs (MIPE v5.0) was used to screen four 3q26.2 rearranged AML cell lines and three non-3q26.2 rearranged AML cell lines. This library purposely exploits redundancy by including multiple inhibitors of key onco-targets, while simultaneously encompassing mechanistic diversity, targeting more than 800 distinct mechanisms of action. Briefly, cells were seeded in 5 uL of growth media using a Multidrop Combi dispenser into 1536 well white polystyrene tissue culture treated plates (Corning) at a density of 500cells/well. For each cell-line, for each of the 2480 drugs in MIPE v5.0 library, an 11-point dose curve was generated via a 1536 pin-tool. Plates were incubated for 48 hr at standard incubator conditions, covered by a stainless steel gasketed lid to prevent evaporation. Cell viability was determined by luminescence based, Cell Titer Glo assay (Promega). In detail, 3 uL of Cell Titer Glo were added to each well and plates were incubated at room temperature for 15 min with a stainless-steel lid in place. Luminescence readings were taken using a Viewlux (PerkinElmer) with a 2 s exposure time per plate. Compound dose-response curves were normalized to DMSO and empty well controls on each plate. Quantitative drug activity data from dose-response curves was determined utilizing area Under the Curve (AUC) and Z-transformed AUC (Z-AUC, a mean-centering transformation applied to each individual cell-line screened).
Potency means the concentration at half of the fitted maximal effect.

SMILES | Potency | viability, % of control
COc1cc(OC)c(/C=C/S(=O)(=O)Cc2ccc(OC)c(NCC(=O)O)c2)c(OC)c1 | 263 nM (active) | 
CC(C)CNc1ccnc(NCc2csc(-c3ccccc3)n2)n1 | 8330 nM (active) | 
CCC1=C(C)CN(C(=O)NCCc2ccc(S(=O)(=O)NC(=O)NC3CCC(C)CC3)cc2)C1=O (stereo not given) | inactive | 
COc1cc(N2CCC(N(C)C)CC2)ccc1Nc1ncc(Cl)c(Nc2ccccc2P(C)(C)=O)n1 | 93.4 nM (active) | 
C1=C/COCc2cc(ccc2OCCN2CCCC2)Nc2nccc(n2)-c2cccc(c2)COC/1 | 13.2 nM (active) | 
C=C(C)[C@@H]1CC[C@]2(C(=O)O)CC[C@]3(C)[C@H](CC[C@@H]4[C@@]5(C)CC[C@H](O)C(C)(C)[C@@H]5CC[C@]43C)[C@@H]12 | inactive | 
c1ccc([C@H]2CN3CCSC3=N2)cc1 | inactive | 
Cn1ccc2cc3c(cc21)CCN3C(=O)Nc1cccnc1 | inactive | 
COC1CCC(N(C(=O)C2CCC(C)CC2)c2cc(C3=CCCCC3)sc2C(=O)O)CC1 (stereo not given) | inactive | 
CN(C)C1CCN(C(=O)c2ccc(NC(=O)Nc3ccc(-c4nc(N5CCOCC5)nc(N5CCOCC5)n4)cc3)cc2)CC1 | 118 nM (active) | 
CC(=O)OCC(=O)[C@@]1(O)CC[C@H]2[C@@H]3CCC4=CC(=O)CC[C@]4(C)[C@H]3C(=O)C[C@@]21C | inactive | 
O=C(O)c1cn(C2CC2)c2cc(N3CCNCC3)c(F)cc2c1=O |  | 112% [at 8.46 µM]
O=C(NOCC1CC1)c1ccc(F)c(F)c1Nc1ccc(I)cc1Cl | 7420 nM (active) | 
Cc1cccc(Nc2nc(N[C@@H]3CCCC[C@H]3N)ncc2C(N)=O)c1 | 2630 nM (active) | 
O=c1c(O)c(-c2ccc(O)c(O)c2)oc2cc(O)cc(O)c12 | inactive | 
Cc1c(-c2ccc(O)cc2)n(Cc2ccc(OCCN3CCCCCC3)cc2)c2ccc(O)cc12 | 16600 nM (active) | 
Cn1cc(-c2[nH]c3cc(NC(=O)[C@H](N)C4CCCCC4)cc4c3c2C=NNC4=O)cn1 | 263 nM (active) | 
Nc1[nH]c(=O)ncc1F | inactive | 
O=C1NC(=O)C(c2cnc3ccccn23)=C1c1cn2c3c(cc(F)cc13)CN(C(=O)N1CCCCC1)CC2 | 186 nM (active) | 
COc1nccc(-c2c(-c3ccc(F)cc3)ncn2C2CCNCC2)n1 | 20900 nM (active) | 

SMILES | Potency | viability, % of control
CC(C)(C#N)c1cc(Cn2cncn2)cc(C(C)(C)C#N)c1 | inactive | 
CN1CCN(c2ccc(OC(F)(F)F)c(Nc3ncc4c(n3)-c3c(c(C(N)=O)nn3CCO)CC4)c2)CC1 | 93.4 nM (active) | 
Nc1ncnc2c1C(=O)N(c1ccc(C3CCC(CC(=O)O)CC3)cc1)CCO2 (stereo not given) | inactive | 
S=c1nc[nH]c2nc[nH]c12 | 417 nM (active) | 
C[C@]12CC[C@@H]3c4ccc(O)cc4CC[C@H]3[C@H]1[C@@H](O)[C@@H](O)[C@H]2O | inactive | 
CCCOc1ccc(C(=O)OCCN(CC)CC)cc1N | inactive | 
CCOC(CN1C(=O)[C@](CC(=O)Nc2ccc(C)cc2)(NC(=O)Nc2ccc(C)cc2)c2ccccc21)OCC | 23500 nM (active) | 
CCN(CC)CCOc1ccc(Nc2ncc3cc(-c4c(Cl)cccc4Cl)c(=O)n(C)c3n2)cc1 | 590 nM (active) | 
CC(C)=CC[C@@H](O)C1=CC(=O)c2c(O)ccc(O)c2C1=O | 8330 nM (active) | 
COc1cc2c(cc1-c1c(C)noc1C)ncc1[nH]c(=O)n([C@H](C)c3ccccn3)c12 | 417 nM (active) | 
Cc1ccc(CN2CCNCC2)cc1NC(=O)CNc1ccc(F)c(F)c1 | inactive | 
CC(C)Nc1cc(C(F)(F)F)cc2nc(NC(=O)c3cccnc3)nn12 | inactive | 
CN(CCOc1ccc(CC2SC(=O)NC2=O)cc1)c1ccccn1 (stereo not given) | inactive | 
COc1ccc(Cc2ccc(NC(N)=O)cc2)cc1-c1cccc(Cl)c1 | inactive | 
C[C@H](Cc1ccc(O)c(O)c1)[C@@H](C)Cc1ccc(O)c(O)c1 | 2950 nM (active) | 
CCN(CCCOc1ccc2c(Nc3cc(CC(=O)Nc4cccc(F)c4)[nH]n3)ncnc2c1)CCOP(=O)(O)O | 372 nM (active) | 
CCCCC(CC)COC(=O)C(C#N)=C(c1ccccc1)c1ccccc1 (stereo not given) | inactive | 
O=C(Nc1ncc(-c2cc(C(F)F)nn2-c2c(Cl)cccc2Cl)s1)C1CC1 | 1050 nM (active) | 
COc1cc(NC(=O)c2ccc(-c3ccc(Cl)cc3)o2)cc(OC)c1 | inactive | 
CNC(=O)c1cc(Oc2ccc(NC(=O)Nc3ccc(Cl)c(C(F)(F)F)c3)c(F)c2)ccn1 | 590 nM (active) | 
